From PubChem BioAssay (EPA / NIEHS)
Several values for one entry are separate records, joined by “and”; a condition that tells them apart may be missing. Equal entries are not always repeated. Inconclusive results are not listed. Activity calls are given as the source filed them. Rule for the calls, unless noted: active = hit-call score of the fitted dose curve at least 0.9, where 1 is the maximum; inconclusive = response in the unintended direction; inactive = score below 0.9.

Experiments:
[1] = Tanguay_ZF_120hpf_TRUN_legacy: (Legacy) Oregon State University Tanguay Lab 120 Hour Post-fertilization zebrafish Assay for Truncated Body (AID 2283655)
Outline: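 Tropical 5D wild-type embryos, dechorionated with pronase at 4 hpf, were placed singly in wells at 6 hpf and statically exposed at 28C until 120 hpf, final DMSO 0.64%. Truncated body was scored present/absent by brightfield microscopy.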

[2] = Tanguay_ZF_120hpf_NC_legacy: (Legacy) Oregon State University Tanguay Lab 120 Hour Post-fertilization zebrafish Assay for Notochord and Tail Malformation (AID 2283656)
Outline: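 Dechorionated Tropical 5D wild-type zebrafish embryos, one per well from 6 hpf, statically exposed to 120 hpf at 28C in 0.64% DMSO final. Notochord distortion scored present/absent by brightfield; dead embryos excluded.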

[3] = system: Thyroperoxidase (TPO), gene 54314; assay: CCTE_Simmons_AUR_rTPO: CCTE's Amplex UltraRed Assay for Thyroperoxidase (TPO) Inhibition, Simmons Lab (AID 2283662);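 for AC50: potency for loss of signal meaning inhibition of peroxidase activity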
Outline: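 Cell-free peroxidase activity assay using rat thyroid gland microsomes with excess H2O2 (300 uM) and 25 uM Amplex UltraRed. Compounds tested from 5 nM to 87.5 uM; fluorescence measured after 30 min at 37C, analysed relative to DMSO baseline.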

[4] = CCTE_Simmons_CellTiterGLO_HEK293T: Viability Assessment in CCTE's Assays for Thyroperoxidase (TPO) Inhibition, Simmons Lab (AID 2283665);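 note: cells exposed to compound for 24 h before readout; actives reduce ATP signal below DMSO vehicle meaning cytotoxicity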
Outline: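 HEK293T, 10 000 cells/well, DMEM + 1% FBS; 8-pt titration 5 nM–87.5 uM [final], 0.5% DMSO; 24 hr, 37C, 5% CO2; CellTiter-Glo luminescence; n=3 biological replicates.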

[5] = Tanguay_ZF_120hpf_TR_legacy: (Legacy) Oregon State University Tanguay Lab 120 Hour Post-fertilization zebrafish Assay for Touch Response (AID 2283667)
Outline: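 Tropical 5D wild-type zebrafish embryos were exposed statically in sealed, foil-covered plates at 28C until 120 hpf, with 0.64% (vol/vol) final DMSO. Touch response was scored as present or absent; embryos that died were not scored.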

[6] = CCTE_Padilla_ZF_144hpf_TERATOSCORE: (Legacy) CCTE's 144 Hour Post-fertilization zebrafish Assay Teratoscore, Padilla Lab (AID 2283679; active = hit-call score of the fitted dose curve at least 0.9, where 1 is the maximum; inactive = score below 0.9;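 for AC50: zebrafish embryos with chorions exposed by immersion from 6-8 hpf to 5 dpf with daily renewal; teratogenicity score from eye scoring of death hatching and malformations at 144 hpf; higher score means more developmental defects relative to DMSO baseline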)
Outline: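 Larvae scored by eye at 144 hpf for death, hatching and malformations after a day in clean Hanks'. Before that, daily-renewed exposure at 80 uM (0.4% DMSO, 26C) from roughly 6-8 hpf through 5 dpf, 4 embryos per chemical.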

[7] = STM_H9_OrnithineISnorm_perc: Stemina devTOX quickPredict H9 human embryonic stem cell (hESC)-based Assay for Ornithine (ORN) Metabolite Biomarker, Normalized (AID 2283712; active = hit-call score of the fitted dose curve at least 0.9, where 1 is the maximum; inactive = score below 0.9;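 note: ornithine released into spent medium during last day measured by mass spectrometry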)
Outline: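 H9 human embryonic stem cells kept pluripotent receive test chemical over 72 h, refreshed daily by media exchange. Media from the closing 24 h is deproteinized and analysed by UPLC-HRMS on an amide column; ornithine signal is scaled to labelled standard and vehicle.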

[8] = read-out: solute carrier (SLC10A1), SLC10A1 (gene 6554); assay: LTEA_HepaRG_SLC10A1: Life Technologies and Expression Analysis (LTEA) Assay for solute carrier (SLC10A1) using HepaRG (AID 2283657; active = hit-call score of the fitted dose curve at least 0.9, where 1 is the maximum; inactive = score below 0.9); conditions: mRNA level, 48 h; actives raise or lower the signal
Outline: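 Differentiated HepaRG cells were plated 48 h, then exposed in serum-free induction medium for 48 h to 8 concentrations (top 100 uM, half-log steps, 0.5% DMSO). SLC10A1 mRNA was quantified by qRT-PCR normalized to ACTB, GAPDH, POLR2A; bidirectional fit versus DMSO.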

[9] = read-out: matrix metalloproteinase-1 (MMP1), MMP1 (gene 4312); assay: LTEA_HepaRG_MMP1: Life Technologies and Expression Analysis (LTEA) Assay for matrix metalloproteinase-1 (MMP1) using HepaRG (AID 2283658; active = hit-call score of the fitted dose curve at least 0.9, where 1 is the maximum; inactive = score below 0.9); conditions: mRNA level, 48 h; actives raise or lower the signal
Outline: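 Differentiated HepaRG cells, plated 48 h then switched to serum-free induction medium, were exposed in duplicate for 48 h to eight half-log concentrations up to 100 uM in 0.5% DMSO; MMP1 mRNA measured by qRT-PCR, normalized to ACTB, GAPDH, POLR2A.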

[10] = read-out: Cytochrome P450 (CYP24A1_1), CYP24A1 (gene 1591); assay: LTEA_HepaRG_CYP24A1_1: Life Technologies and Expression Analysis (LTEA) Assay for Cytochrome P450 (CYP24A1_1) using HepaRG (AID 2283671; active = hit-call score of the fitted dose curve at least 0.9, where 1 is the maximum; inactive = score below 0.9); conditions: mRNA level, 48 h; actives raise or lower the signal
Outline: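 HepaRG, 48 h exposure, 8-pt half-log series from 100 uM in 0.5% DMSO, duplicates. Readout: TaqMan qRT-PCR of CYP24A1 mRNA, housekeeping-normalized (ACTB/GAPDH/POLR2A). Bidirectional curve fit vs DMSO baseline.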

CCC(=C(c1ccc(O)cc1)c1ccc(OCCN(C)C)cc1)c1ccccc1
outcome [1]: inactive
outcome [2]: inactive
AC50 [3]: 9.22 µM (active) and 8.64 µM (active)
AC50 [4]: 8.78 µM (active) and 3.78 µM (active)
outcome [5]: inactive
AC50 [6]: 7.87 µM (active)

CCN(CC)CCNc1ccc(CNC=O)c2sc3ccc(OC)cc3c(=O)c12
outcome [1]: inactive
outcome [2]: inactive
AC50 [3]: 24.9 µM (active)
AC50 [4]: 22.1 µM (active)
outcome [5]: inactive
AC50 [6]: 57.8 µM (active)
AC50 [7]: 7.85 µM (active)

NC(=O)N(O)[C@@H]1C=C[C@H](Oc2cccc(Oc3ccc(F)cc3)c2)C1
outcome [1]: inactive
outcome [2]: inactive
AC50 [3]: 6.75 µM (active)
AC50 [4]: 33.1 µM (active)
outcome [5]: inactive
AC50 [6]: 14.9 µM (active)

CCC(C)(C)C1CCC(O)CC1 (stereo not given)
outcome [1]: inactive
outcome [2]: inactive
outcome [5]: inactive
outcome [6]: inactive

COC(=O)CCCCC(=O)OC
outcome [1]: inactive
outcome [2]: inactive
outcome [5]: inactive

CC[C@H](c1ccc(O)cc1)[C@@H](CC)c1ccc(O)cc1
outcome [1]: inactive
outcome [2]: inactive
AC50 [3]: 4.36 µM (active)
AC50 [4]: 2.25 µM (active)
outcome [5]: inactive
AC50 [6]: 14.9 µM (active)

CC[C@H](C)[C@@H](C(=O)O)n1sc2ccccc2c1=O
outcome [1]: inactive
outcome [2]: inactive
outcome [5]: inactive

CC(O)CO (stereo not given)
outcome [1]: inactive
outcome [2]: inactive
outcome [8]: inactive
outcome [9]: inactive
outcome [5]: inactive
outcome [10]: inactive

CCCCCCCCC(=O)O
outcome [1]: inactive
outcome [2]: inactive
outcome [5]: inactive

CN1CCN(c2ccccc2/C=C2\SCCN(c3ccc(Cl)c(Cl)c3)C2=O)CC1
outcome [1]: inactive
outcome [2]: inactive
outcome [3]: inactive
AC50 [4]: 9.55 µM (active)
AC50 [6]: 5.38 µM (active)
AC50 [7]: 6.56 µM (active)
